# Inconclusive results are not listed. Calls of active or inactive are those of the source.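 The calls were made as follows, unless noted: active = normalized viability below 100% at a tested concentration; inactive = the rest.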
# Experiments:
# [1] = growth inhibition of DIPG glioma cells, dose response, cell-based, SU-DIPG-XVII, MIPE5.0, CellTiter-Glo, qHTS (AID 1347060; cut-off not given, nearly all actives have AC50 up to about 26 µM;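 as to AC50: cells exposed to compound for 48 hours before viability readout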); settings: SU-DIPG-XVII viability, CellTiter-Glo ATP luminescence
# [2] = growth inhibition of DIPG glioma cells, dose response, cell-based, SU-DIPG-XIII, MIPE4.0, CellTiter-Glo, qHTS (AID 1347061; cut-off not given, nearly all actives have AC50 up to about 37 µM;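 also: cells exposed to compound for 48 hours before readout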); settings: SU-DIPG-XIII viability, CellTiter-Glo ATP luminescence
# [3] = growth inhibition of DIPG glioma cells, dose response, cell-based, JHH-DIPG-1, MIPE4.0, CellTiter-Glo, qHTS (AID 1347062; cut-off not given, nearly all actives have AC50 up to about 27 µM;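 as to AC50: cells exposed to compound for two days before readout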); settings: JHH-DIPG-1 viability, CellTiter-Glo ATP luminescence
# [4] = growth inhibition of DIPG glioma cells, dose response, cell-based, SU-DIPG-IV, MIPE4.0, CellTiter-Glo, qHTS (AID 1347063; cut-off not given, nearly all actives have AC50 up to about 30 µM;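 also: compound exposure lasted 48 hours before the viability readout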); settings: SU-DIPG-IV viability, CellTiter-Glo ATP luminescence
# [5] = growth inhibition of DIPG glioma cells, dose response, cell-based, SU-DIPG-XIII, MIPE5.0, CellTiter-Glo, qHTS (AID 1347064; cut-off not given, nearly all actives have AC50 up to about 23 µM;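 as to AC50: cells exposed to compound for 48 hours before the viability read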); settings: SU-DIPG-XIII viability, CellTiter-Glo ATP luminescence
# [6] = viability loss in pontine glioma line – cell-based, SU-DIPG-XXV, MIPE5.0, CellTiter-Glo, qHTS, dose response (AID 1347065; cut-off not given, nearly all actives have AC50 up to about 26 µM;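 also: cells exposed to compound for 48 hours before ATP readout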); settings: CellTiter-Glo ATP luminescence
# [7] = SU-DIPG-VI glioma cell viability, MIPE4.0 library, CellTiter-Glo luminescence, qHTS (AID 1347066; cut-off not given, nearly all actives have AC50 up to about 30 µM;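 also: cells exposed to compound for 48 hours before readout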); settings: CellTiter-Glo ATP luminescence
# [8] = JHH-DIPG-1 glioma cell viability, MIPE5.0 library, CellTiter-Glo luminescence, qHTS (AID 1347067; cut-off not given, nearly all actives have AC50 up to about 26 µM;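 also: cells exposed to compound for 48 hours before readout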); settings: JHH-DIPG-1 glioma viability, CellTiter-Glo ATP luminescence
# [9] = SU-DIPG-XXV glioma cell viability, MIPE5.0 library, qHTS (AID 1347068; cut-off not given, nearly all actives have IC50 up to about 30 µM;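 as to IC50: cells exposed to compound for 48 hours before viability readout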)
# [10] = ovarian cancer cell viability with rucaparib, profiling panel, oncology-focused library, rucaparib conditional (AID 1508598); settings: patient-derived ovarian cancer cells, CellTiter-Glo viability, 144 h, stronger effect = lower value
# [11] = modifiers of HSF1 nuclear foci, imaging, Selleck Cancer Library (AID 1347162; in the data active = plate-normalised HSF1 focus index below about 0.46); settings: human cells, at 10 µM; SSMD: measured here: HSF1 foci SSMD mean; cell count: measured here: cell number; plate-normalised HSF1 focus index: stronger effect = lower value
# [12] = sensitizers of A549 cells to miR-34 induction, primary screen, imaging, A549 dox-inducible miR-34, nuclei and caspase counts (AID 1347080;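 active = compounds whose cell count with miR-34 switched on is under 0.7 times the count with it off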); settings: A549 miR-34 inducible, Hoechst nuclei count, 48 h
# [13] = survival rescue of mitochondrial mutant cells in low glucose, primary screen, MELAS cybrids, Rieske KO mouse fibroblasts, CellTiter-Glo (AID 1508586;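 active = mean z-score across replicates of 1.96 or higher in either the MELAS or the Rieske mutant cell line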;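 also: z relative to plate mean and SD of compound and empty wells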)
# [14] = at 0.000305 µM, OCI-C5x cells, with rucaparib 10 µM, 100% = cells with rucaparib alone
# [15] = at 0.000305 µM, OCI-C5x cells, without rucaparib
# [16] = at 0.000305 µM, OCI-P5x cells, with rucaparib 20 µM, 100% = cells with rucaparib alone
# [17] = at 0.000305 µM, OCI-P5x cells, without rucaparib
# [18] = at 0.00122 µM, OCI-C5x cells, with rucaparib 10 µM, 100% = cells with rucaparib alone
# [19] = at 0.00122 µM, OCI-C5x cells, without rucaparib
# [20] = at 0.00122 µM, OCI-P5x cells, with rucaparib 20 µM, 100% = cells with rucaparib alone
# [21] = at 0.00122 µM, OCI-P5x cells, without rucaparib
# [22] = at 0.00488 µM, OCI-C5x cells, with rucaparib 10 µM, 100% = cells with rucaparib alone
# [23] = at 0.00488 µM, OCI-C5x cells, without rucaparib
# [24] = at 0.00488 µM, OCI-P5x cells, with rucaparib 20 µM, 100% = cells with rucaparib alone
# [25] = at 0.00488 µM, OCI-P5x cells, without rucaparib
# [26] = at 0.0195 µM, OCI-C5x cells, with rucaparib 10 µM, 100% = cells with rucaparib alone
# [27] = at 0.0195 µM, OCI-C5x cells, without rucaparib
# [28] = at 0.0195 µM, OCI-P5x cells, with rucaparib 20 µM, 100% = cells with rucaparib alone
# [29] = at 0.0195 µM, OCI-P5x cells, without rucaparib
# [30] = at 0.0781 µM, OCI-C5x cells, with rucaparib 10 µM, 100% = cells with rucaparib alone
# [31] = at 0.0781 µM, OCI-C5x cells, without rucaparib
# [32] = at 0.0781 µM, OCI-P5x cells, with rucaparib 20 µM, 100% = cells with rucaparib alone
# [33] = at 0.0781 µM, OCI-P5x cells, without rucaparib
# [34] = at 0.313 µM, OCI-C5x cells, with rucaparib 10 µM, 100% = cells with rucaparib alone
# [35] = at 0.313 µM, OCI-C5x cells, without rucaparib
# [36] = at 0.313 µM, OCI-P5x cells, with rucaparib 20 µM, 100% = cells with rucaparib alone
# [37] = at 0.313 µM, OCI-P5x cells, without rucaparib
# [38] = at 1.25 µM, OCI-C5x cells, with rucaparib 10 µM, 100% = cells with rucaparib alone
# [39] = at 1.25 µM, OCI-C5x cells, without rucaparib
# [40] = at 1.25 µM, OCI-P5x cells, with rucaparib 20 µM, 100% = cells with rucaparib alone
# [41] = at 1.25 µM, OCI-P5x cells, without rucaparib
# [42] = at 5 µM, OCI-C5x cells, with rucaparib 10 µM, 100% = cells with rucaparib alone
# [43] = at 5 µM, OCI-C5x cells, without rucaparib
# [44] = at 5 µM, OCI-P5x cells, with rucaparib 20 µM, 100% = cells with rucaparib alone
# [45] = at 5 µM, OCI-P5x cells, without rucaparib
# [46] = stronger effect = lower value, cell number ratio, induced over uninduced
# [47] = measured here: relative caspase fold change +Dox/-Dox
# [48] = measured here: total cells with miR-34 induction, stronger effect = lower value
# [49] = measured here: total cells without miR-34 induction
smiles,measurement,setting,value
Cc1cc(N2CCOCC2)cc2[nH]c(-c3c(NC[C@@H](O)c4cccc(Cl)c4)cc[nH]c3=O)nc12,AC50,[1],0.742 µM (active)
same,AC50,[2],1.48 µM (active)
same,AC50,[3],13.2 µM (active)
same,AC50,[4],7.43 µM (active)
same,AC50,[5],0.209 µM (active)
same,AC50,[6],0.263 µM (active)
same,AC50,[7],0.0526 µM (active)
same,AC50,[8],3.72 µM (active)
same,outcome,[9],inactive
same,viability,[10]; [14],117% (inactive)
same,viability,[10]; [15],119% (inactive)
same,viability,[10]; [16],135% (inactive)
same,viability,[10]; [17],99.5% (active)
same,viability,[10]; [18],126% (inactive)
same,viability,[10]; [19],114% (inactive)
same,viability,[10]; [20],133% (inactive)
same,viability,[10]; [21],97.6% (active)
same,viability,[10]; [22],123% (inactive)
same,viability,[10]; [23],109% (inactive)
same,viability,[10]; [24],130% (inactive)
same,viability,[10]; [25],98.9% (active)
same,viability,[10]; [26],119% (inactive)
same,viability,[10]; [27],118% (inactive)
same,viability,[10]; [28],133% (inactive)
same,viability,[10]; [29],96.1% (active)
same,viability,[10]; [30],126% (inactive)
same,viability,[10]; [31],123% (inactive)
same,viability,[10]; [32],118% (inactive)
same,viability,[10]; [33],83.6% (active)
same,viability,[10]; [34],123% (inactive)
same,viability,[10]; [35],123% (inactive)
same,viability,[10]; [36],79.9% (active)
same,viability,[10]; [37],66.6% (active)
same,viability,[10]; [38],133% (inactive)
same,viability,[10]; [39],126% (inactive)
same,viability,[10]; [40],41.4% (active)
same,viability,[10]; [41],53.5% (active)
same,viability,[10]; [42],37.3% (active)
same,viability,[10]; [43],80.4% (active)
same,viability,[10]; [44],0.53% (active)
same,viability,[10]; [45],12.5% (active)
Cn1c(=O)c(F)c(Nc2ccc(I)cc2F)c2c(=O)n(C[C@@H](O)CO)cnc21,AC50,[1],0.0661 µM (active)
same,AC50,[2],0.264 µM (active)
same,AC50,[3],0.235 µM (active)
same,AC50,[4],3.32 µM (active)
same,AC50,[5],0.132 µM (active)
same,AC50,[6],0.295 µM (active)
same,outcome,[7],inactive
same,AC50,[8],0.0661 µM (active)
same,IC50,[9],1.86 µM (active)
same,SSMD,[11],1.8
same,cell count,[11],7260
same,plate-normalised HSF1 focus index,[11],1.1 (inactive)
same,viability,[10]; [14],107% (inactive)
same,viability,[10]; [15],128% (inactive)
same,viability,[10]; [16],96.8% (active)
same,viability,[10]; [17],106% (inactive)
same,viability,[10]; [18],102% (inactive)
same,viability,[10]; [19],116% (inactive)
same,viability,[10]; [20],81.5% (active)
same,viability,[10]; [21],78.8% (active)
same,viability,[10]; [22],104% (inactive)
same,viability,[10]; [23],118% (inactive)
same,viability,[10]; [24],69% (active)
same,viability,[10]; [25],76.3% (active)
same,viability,[10]; [26],102% (inactive)
same,viability,[10]; [27],111% (inactive)
same,viability,[10]; [28],59.1% (active)
same,viability,[10]; [29],66.1% (active)
same,viability,[10]; [30],88.1% (active)
same,viability,[10]; [31],103% (inactive)
same,viability,[10]; [32],54.4% (active)
same,viability,[10]; [33],64.1% (active)
same,viability,[10]; [34],86.7% (active)
same,viability,[10]; [35],88.4% (active)
same,viability,[10]; [36],43.7% (active)
same,viability,[10]; [37],47.9% (active)
same,viability,[10]; [38],58.9% (active)
same,viability,[10]; [39],92.3% (active)
same,viability,[10]; [40],34.4% (active)
same,viability,[10]; [41],38.4% (active)
same,viability,[10]; [42],49.3% (active)
same,viability,[10]; [43],61.2% (active)
same,viability,[10]; [44],2.17% (active)
same,viability,[10]; [45],26.7% (active)
COc1cc2c(cc1OC)C1CC(=O)C(CC(C)C)CN1CC2 (stereo not drawn),outcome,[1],inactive
same,outcome,[2],inactive
same,outcome,[3],inactive
same,outcome,[4],inactive
same,outcome,[5],inactive
same,outcome,[6],inactive
same,outcome,[7],inactive
same,outcome,[8],inactive
same,outcome,[9],inactive
same,fold change,[12]; [46],0.996 (inactive)
same,fold change,[12]; [47],0.689
same,cell count,[12]; [48],9770
same,cell count,[12]; [49],9800
NC(=NCCCCCCN=C(N)N=C(N)Nc1ccc(Cl)cc1)N=C(N)Nc1ccc(Cl)cc1,AC50,[1],9.34 µM (active)
same,AC50,[2],4.18 µM (active)
same,AC50,[3],14.8 µM (active)
same,AC50,[4],18.7 µM (active)
same,AC50,[5],8.33 µM (active)
same,AC50,[6],9.34 µM (active)
same,AC50,[7],13.2 µM (active)
same,AC50,[8],11.8 µM (active)
same,IC50,[9],14.8 µM (active)
same,fold change,[12]; [46],0.848 (inactive)
same,fold change,[12]; [47],0.439
same,cell count,[12]; [48],1370
same,cell count,[12]; [49],1620
same,z-score,"[13]; MELAS cybrid survival, CellTiter-Glo 48 h, stronger effect = higher value",-0.252 (inactive)
same,z-score,"[13]; Rieske KO mouse fibroblast survival, CellTiter-Glo 72 h",0.00983

# From PubChem BioAssay
